# Reference: PubChem BioAssay
# The source made the active and inactive calls.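 The calls were made as follows, unless noted: active = inhibition at or above 50% at 10 µM; inactive = inhibition below 50%.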
# How the values were obtained:
# [1] = inhibitors of TNFa-induced NFkB p65 translocation, primary screen, imaging, HUVEC, MLSMR starter and 10KST1 sets (AID 438;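 active = inhibition above 20% together with a positive visual image hit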;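 also: compound added about 3h40 before a 20 min TNFalpha stimulation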;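 as to inhibition: signal is the nuclear over cytoplasmic p65 intensity ratio per well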); details: HUVEC TNFa-induced p65 nuclear translocation; cell count: measured here: nuclei count (cytotoxicity indicator), at 2.08 µM; inhibition: at 2 µM, stronger effect = higher value, 0% TNFa-plus-vehicle, 100% no-TNFa wells
# [2] = inhibitors of mutant huntingtin aggregation, primary screen, imaging, exon1htt(103Q)mCFP cells, high-content imaging (AID 483;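 active = visual image review flags a hit and inhibition of aggregation exceeds 20%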;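 also: compound exposure lasted 3 days before fixation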;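 as to nuclei count: percent of the per-plate median nuclei count of sample wells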); details: exon1htt(103Q)mCFP cell line, aggregate imaging, at 2 µM; inhibition of aggregation: stronger effect = higher value; nuclei count: measured here: cell count, toxicity
# [3] = inhibitors of E-selectin induction by TNFa, primary screen, imaging, HUVEC, immunofluorescence, MLSMR starter and 10KST1 sets (AID 487;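 active = visually confirmed hit in the image check and inhibition above 20%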;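 as to inhibition: signal is fraction of cell area covered by stained E-selectin grains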;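 as to nuclei count: 100% = median nuclei count of all wells on the same plate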); details: HUVEC TNFalpha-induced E-selectin immunofluorescence imaging, at 2 µM; inhibition: stronger effect = higher value; nuclei count: measured here: cell number, toxicity
# [4] = molecular target: Voltage-gated potassium channel subunit beta-2 (Rattus norvegicus) (UniProt P62483); assay: KvBeta enzyme negative modulators, primary screen, biochemical, NADPH fluorescence (AID 622;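 active = fluorescence slope higher than the sample average by over 3 SD, cut at about -0.22 in these data, passing the limit was not always enough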;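 also: slope of raw intensity against log time taken from 70 to 1610 s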); details: recombinant KvBeta, 4-cyanobenzaldehyde reduction, at 10 µM, stronger effect = higher value
# [5] = molecular target: Voltage-gated potassium channel subunit beta-2 (Rattus norvegicus) (UniProt P62483); assay: KvBeta positive modulators, primary screen, biochemical, NADPH fluorescence (AID 623;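 active = NADPH fluorescence slope more negative than the mean of all samples by about 3 SD, 99.7% confidence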;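 also: fluorescence intensity change per second fitted from 20 to 320 s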); details: Recombinant KvBeta, NADPH fluorescence decrease slope, 10 min; at 10 µM; stronger effect = lower value
# [6] = molecular target: Alpha-2C adrenergic receptor (Homo sapiens) (UniProt P18825); assay: modulators of alpha2C/GIRK thallium flux, primary screen, cell-based, HEK293 alpha2C/GIRK1/2 (AID 624;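 active = fluorescence slope after compound addition differing from the mean of all screened samples at 99.7% confidence, in either direction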;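 also: slope of fluorescence ratio to pre-addition baseline per second over 15 to 24 s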); details: thallium flux BTC fluorescence, at 10 µM, actives lie on both sides
# [7] = inhibitors of Sendai virus-induced IRF3 signaling, primary screen, TLR/RLR signaling modifier project, cell-based, Sendai virus stimulus, luciferase, 10K MLSCN set (AID 602276); details: HEK293 RL24 IRF3 luciferase reporter, at 10 µM, stronger effect = higher value;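 also: firefly luciferase from ISG56 promoter only with Renilla not read in this screen; 0% = Sendai virus plus DMSO and 100% = medium plus DMSO without virus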
# [8] = inhibitors of poly I:C-induced TLR3 signaling, primary screen, cell-based, poly I:C stimulus, luciferase, 10K MLSCN set (AID 602277;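 active = inhibition of the reporter signal at or above 50%; inactive = inhibition below 50%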); details: HEK293-TLR3 RL24 IRF3 luciferase reporter, at 10 µM, stronger effect = higher value
# Alpha-2C adrenergic receptor (Homo sapiens), sequence (P18825 whole entry, looked up): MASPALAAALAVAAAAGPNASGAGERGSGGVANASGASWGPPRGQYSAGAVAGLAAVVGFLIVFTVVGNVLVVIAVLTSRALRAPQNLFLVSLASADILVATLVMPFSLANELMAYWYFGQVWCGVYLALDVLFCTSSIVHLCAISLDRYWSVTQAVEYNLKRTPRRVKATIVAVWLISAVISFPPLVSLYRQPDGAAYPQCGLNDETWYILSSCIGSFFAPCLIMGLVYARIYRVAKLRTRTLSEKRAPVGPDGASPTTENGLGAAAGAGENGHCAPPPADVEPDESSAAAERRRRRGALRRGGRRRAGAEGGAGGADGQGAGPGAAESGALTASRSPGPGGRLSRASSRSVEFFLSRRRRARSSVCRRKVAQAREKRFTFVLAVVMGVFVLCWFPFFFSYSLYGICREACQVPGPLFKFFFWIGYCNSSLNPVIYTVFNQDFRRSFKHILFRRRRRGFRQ
# Voltage-gated potassium channel subunit beta-2 (Rattus norvegicus), sequence (P62483 whole entry, looked up): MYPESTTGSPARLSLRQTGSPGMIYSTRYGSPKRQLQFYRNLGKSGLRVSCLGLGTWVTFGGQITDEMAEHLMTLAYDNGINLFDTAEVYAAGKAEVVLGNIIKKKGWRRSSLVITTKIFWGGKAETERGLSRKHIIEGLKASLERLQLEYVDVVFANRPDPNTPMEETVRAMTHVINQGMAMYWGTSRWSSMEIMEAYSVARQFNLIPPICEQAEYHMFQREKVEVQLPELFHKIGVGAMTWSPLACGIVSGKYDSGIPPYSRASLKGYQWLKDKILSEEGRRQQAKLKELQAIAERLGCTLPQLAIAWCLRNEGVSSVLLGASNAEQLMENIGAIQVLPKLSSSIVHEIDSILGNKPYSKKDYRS
Structure (SMILES),cell count [1],inhibition [1],inhibition of aggregation [2],nuclei count [2] [%],inhibition [3],nuclei count [3] [%],fluorescence slope [4],NADPH fluorescence slope [5],slope [6],inhibition [7],inhibition [8]
CCn1c(SCC(=O)N2c3ccccc3CCc3ccccc32)nc2c1c(=O)n(C)c(=O)n2C,706,-3.2% (inactive),25.6% (inactive),80.2,-2.5% (inactive),131,-0.516 (inactive),-8.1e-05 (inactive),0.0052 (inactive),5.5% (inactive),16.2% (inactive)
Cc1ccccc1-c1nc(CN2CCC(C(=O)N3CCC(C(N)=O)CC3)CC2)c(C)o1,576,6.1% (inactive),1.2% (inactive),87.6,7.6% (inactive),87.8,-0.548 (inactive),-3.8e-05 (inactive),0.00557 (inactive),7.94% (inactive),40.4% (inactive)
CCOc1cc(C2NC(=O)N(C)C(C)=C2C(=O)OC)cc(Br)c1O (centres undefined),620,-17.6% (inactive),-9.6% (inactive),110,-13.7% (inactive),104,-0.611 (inactive),-4.2e-05 (inactive),0.00546 (inactive),-0.511% (inactive),5.13% (inactive)
Cc1noc(/C=C/N(C)C)c1S(=O)(=O)N1CCCC(C(=O)NC2CCCCC2)C1 (centres undefined),625,11.7% (inactive),7.9% (inactive),93.6,34.5% (inactive),62.5,-0.566 (inactive),1.6e-05 (inactive),0.0069 (inactive),16.1% (inactive),14.8% (inactive)
COCCN(CC(=O)Nc1ccccc1C)S(=O)(=O)c1ccc(S(=O)(=O)N2CCCC2)cc1,404,-9.5% (inactive),-6.7% (inactive),103,-18.2% (inactive),69.8,-0.416 (inactive),-7.2e-05 (inactive),0.0043 (inactive),7.63% (inactive),13.5% (inactive)
O=C(CN1C(=O)CSC1=O)Nc1ccc(N2CCOCC2)cc1,700,-1% (inactive),15.2% (inactive),110,-27.8% (inactive),113,-0.544 (inactive),-2.2e-05 (inactive),0.00569 (inactive),-8.99% (inactive),-8.78% (inactive)
CC(=O)c1c(OC(=O)c2ccco2)c2ccccc2n1C,386,1% (inactive),15.7% (inactive),72.8,-81.6% (inactive),101,-0.367 (inactive),-1.2e-05 (inactive),0.00641 (inactive),12% (inactive),1.24% (inactive)
COc1cccc(NC(=O)CSc2nnnn2C(C)C)c1,738,6.1% (inactive),-20.3% (inactive),109,-4.8% (inactive),123,-0.538 (inactive),-9e-05 (inactive),0.00723 (inactive),0.303% (inactive),-4.86% (inactive)
Cn1c(=O)c2c(nc(CN3CCc4ccccc4C3)n2Cc2cccc(Cl)c2)n(C)c1=O,646,8% (inactive),0.6% (inactive),102,-22.8% (inactive),124,-0.575 (inactive),-4.8e-05 (inactive),0.00753 (inactive),19.5% (inactive),-58.7% (inactive)
CCOC(=O)N1CCC(N2C(=O)c3ccccc3C2Nc2ccccc2C)CC1 (centres undefined),568,5.8% (inactive),-4% (inactive),98.2,-22.5% (inactive),106,-0.531 (inactive),-3.2e-05 (inactive),0.00624 (inactive),3.88% (inactive),36.9% (inactive)
O=C(O)Cn1cc(C(=O)c2ccco2)c2ccccc21,316,16.3% (inactive),3.6% (inactive),108,30.1% (inactive),104,-0.487 (inactive),-1.2e-05 (inactive),0.00668 (inactive),0.251% (inactive),8.5% (inactive)
CC(C)NC(=O)Nc1cccs1,708,3% (inactive),21.6% (inactive),104,-84.5% (inactive),105,-0.507 (inactive),-5.6e-05 (inactive),0.00565 (inactive),11.4% (inactive),4.68% (inactive)
CC(=O)N(CCc1ccccc1C)Cc1cc2cc3c(cc2[nH]c1=O)OCO3,251,12.1% (inactive),1.2% (inactive),86.1,-68.1% (inactive),116,-0.592 (inactive),-6.2e-05 (inactive),0.00459 (inactive),8.48% (inactive),15.6% (inactive)
CC(=O)N(c1ccc(Br)cc1)C1C=CS(=O)(=O)C1 (centres undefined),476,3.9% (inactive),25.9% (inactive),49.7,-13.7% (inactive),102,-0.551 (inactive),-4.3e-05 (inactive),0.00701 (inactive),13.8% (inactive),30% (inactive)
